Compounds with a hit are over-represented: about 12% of the library has one in this group of screens.
PI5P4K alpha inh = PI5P4K alpha (human) kinase inhibition. AID 652105. P48426. 1.2% of 330,000 active. max response, %. PI5P4Kalpha enzyme, ADP-Glo luminescence, 60 min; stronger effect = lower value; active = max response of -50% or lower; inconclusive = between -30% and -50%; inactive = -30% or higher; note: value at the top dose of about 77 µM; % is set by controls: 0 for no effect and ±100 for the full control effect
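Reactions run in 0.038 M HEPES pH 7.4, 0.28 mM EGTA, 0.1% CHAPS and 5% DMSO, with PI5P4Kalpha, substrate, compound and 5 microM ATP final, one hour at room temperature. Readout is ADP-Glo luminescence.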
G9a block = G9a (human) methyltransferase inhibition. G9a H3K9 monomethylation, AlphaScreen, 2 h. AID 504332. Potency, µM (top dose mostly 102 µM), for the others: at the highest dose activity, negative = inhibition, usual class: inhibitors. 8.8% of 350,000 active; note: potency is the fitted concentration of half-maximal effect; % is set by controls: 0 for no effect and ±100 for the full control effect; nearly all actives have a fitted effect of over 75% in size
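Using a bead-based AlphaScreen, monomethylated H3K9 product from 2 h room-temperature reactions (G9a 20 nM, peptide 500 nM, SAM 20 uM) was detected with 0.5 ug/mL rabbit anti-H3K9me1 antibody.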
HP1b binding inh = blocks HP1-beta chromodomain binding to methylated histone tails | P83916 | AlphaScreen HP1-beta / biotin-H3K9me3 peptide binding | Potency, µM (series often up to 114 µM), inactives show at the top dose activity change, negative = inhibition, most hits filed as inhibitors | 0.56% of 390,000 active | AID 540317; note: potency is the fitted concentration of half-maximal effect; nearly all actives have a fitted effect of over 70% in size
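AlphaScreen: HP1-beta (50 nM) preformed 30 min with biotin-H3(1-18)K9me3 peptide (50 nM) in PBS pH 7.4, 0.01% Tween-20. Compound added for 30 min at RT, then streptavidin donor/nickel chelate acceptor beads (10 ug/mL) for 30 min.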
PLK1 PBD block = inhibitors of human PLK1 polo-box domain binding | Potency, µM, inactives show max response, negative = inhibition, most hits filed as inhibitors | P53350 | 2.8% of 360,000 active | Plk1 PBD binding of FITC phosphopeptide, fluorescence polarization; note: potency is the fitted concentration of half-maximal effect; series mostly up to about 57 µM; % is set by controls: 0 for no effect and ±100 for the full control effect; nearly all actives have a fitted effect of over 65% in size
JMJD2A Tudor = inhibitors of human JMJD2A Tudor domain. 4.4% of 390,000 active. Potency, µM (titrated, usually from 114 µM), without a hit: top-dose activity change, negative = inhibition, hits mostly inhibitors. AlphaScreen JMJD2A-Tudor / H3K4me3 peptide binding; note: potency is the fitted concentration of half-maximal effect; % is set by controls: 0 for no effect and ±100 for the full control effect; nearly all actives have a fitted effect of over 50% in size
BAZ2B block = blocks human BAZ2B. AlphaScreen BAZ2B-H3K14Ac peptide displacement. AID 504333. Q9UIF8. Potency, µM (top dose mostly 114 µM), inactives show top-dose activity change, negative = inhibition, usual class: inhibitors. 4.4% of 360,000 active; note: potency is the fitted concentration of half-maximal effect; % is set by controls: 0 for no effect and ±100 for the full control effect; nearly all actives have a fitted effect of over 60% in size
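BAZ2B 50 nM plus b-H3(5-23)K14Ac 50 nM, PBS pH 7.4/0.01% Tween-20, 30 min RT; compound added (max 110 uM), 30 min RT; streptavidin donor/Ni-chelate acceptor beads 10 ug/mL final, 20 min dark; AlphaScreen read.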
* = called active by the depositor; [ ] = remark or other dose. Unless noted, calls come from the whole dose curve; as a rule, active = well fitted curve in the direction sought with a large enough effect; inconclusive = small, poorly fitted or top-dose-only effect, or another doubt; inactive = no such curve, though single readings can be large; an effect the other way counts as inactive or inconclusive.

Screening CCCn1c(NCc2ccc(N(C)C)cc2)nc2ccccc21 returned PI5P4K alpha inh -2, G9a block 50µM*, HP1b binding inh -14%, PLK1 PBD block 1%, JMJD2A Tudor inconclusive and BAZ2B block inconclusive.
`Cc1ccc(N2C(=O)C3C(c4ccccc4)N4CCCN4C3(C)C2=O)cc1` (stereo unspecified) gave PI5P4K alpha inh 2, G9a block 7.9µM*, HP1b binding inh 43%, PLK1 PBD block -26%, JMJD2A Tudor -5% and BAZ2B block -8%.
`Cc1cc2ccccc2n1CCNC(=O)c1ccccc1F` gave G9a block -6%[59 µM], HP1b binding inh -9%, JMJD2A Tudor -35% and BAZ2B block -39%.
For Cc1cnc(=O)[nH]c1SCc1ccc(C(F)(F)F)cc1 the results were PI5P4K alpha inh -2, G9a block -1%[59 µM], HP1b binding inh 35%, PLK1 PBD block -4%, JMJD2A Tudor 2% and BAZ2B block 0%.
CN1CCC(Oc2ccc(Sc3ccccc3)cc2)CC1 was read as PI5P4K alpha inh 7, G9a block -6%[59 µM], HP1b binding inh 16%, PLK1 PBD block 0%, JMJD2A Tudor -24% and BAZ2B block -21%.
Screening CCCOc1ccc(C(=O)Nc2cc(-c3nn4c(C)nnc4s3)ccc2C)cc1 returned PI5P4K alpha inh -9, G9a block -39%, HP1b binding inh 12%, PLK1 PBD block inconclusive, JMJD2A Tudor 40µM* and BAZ2B block 3%.
Screening O=c1ccc2cc3c4c(c2o1)CCCN4CCC3 returned PI5P4K alpha inh 2, G9a block inconclusive, HP1b binding inh 73%, PLK1 PBD block 17µM*, JMJD2A Tudor -8% and BAZ2B block 15%.
`CC(=O)c1cccc(NS(=O)(=O)c2ccc3c(c2)N(C(C)=O)CCO3)c1` gave PI5P4K alpha inh 0, G9a block 29%, HP1b binding inh 49%, PLK1 PBD block -8%, JMJD2A Tudor inconclusive and BAZ2B block -2%.
`COc1cccc(/C=C2\SC(=O)NC2=O)c1OCc1ccc(C(=O)O)cc1` gave PI5P4K alpha inh -87*, G9a block -20%, HP1b binding inh 27%, PLK1 PBD block inconclusive, JMJD2A Tudor -4% and BAZ2B block -26%.
Nc1ncnc2nc(SCCC(=O)O)[nH]c12 was read as PI5P4K alpha inh inconclusive, HP1b binding inh 56%, PLK1 PBD block inconclusive, JMJD2A Tudor 0%[11.4 µM] and BAZ2B block -21%.
Screening Cc1ccccc1CNC(=O)Nc1ccc2c(c1)N(C)C(=O)c1ccccc1S2 returned G9a block -49%[59 µM], HP1b binding inh 53%, JMJD2A Tudor -1% and BAZ2B block -5%.
Screening COCCNC(=S)Nc1ccc(N2CCOCC2)c(S(=O)(=O)Nc2ccc(Cl)cc2)c1 returned PI5P4K alpha inh inconclusive and PLK1 PBD block 2.4µM*.

Bioassay records as filed in PubChem.
